Data taken from PubChem BioAssay (Tox21).
Several values for one entry are separate records, joined by “and”; a condition that tells them apart may be missing. Identical values can stand only once. Inconclusive results are not listed. Where a call stands in place of a potency, no number is given. Where a structure was tested more than once in an assay, its records may differ in their call. Activity calls are given as the source filed them. Calls follow the shape of the dose curve; as a rule, active = well fitted inhibition curve with a large enough effect in the repeat runs; inconclusive = weak or mixed curves; inactive = no such curve, though single readings can be large or run the other way.

These compounds were tested against Cytochrome P450 2C19 (Homo sapiens) (UniProt P33261) (assay: Cytochrome P450 Family 2 Subfamily C Member 19 (CYP2C19) small molecule antagonists: luciferase reporter qHTS assay (AID 1671197; also: nearly all actives have a fitted effect of over 65% in size)). Conditions: P450-Glo CYP2C19 enzyme, luciferin luminescence, 1 h; series mostly up to 115 µM.
Sequence of Cytochrome P450 2C19 (Homo sapiens) (P33261 whole entry, looked up): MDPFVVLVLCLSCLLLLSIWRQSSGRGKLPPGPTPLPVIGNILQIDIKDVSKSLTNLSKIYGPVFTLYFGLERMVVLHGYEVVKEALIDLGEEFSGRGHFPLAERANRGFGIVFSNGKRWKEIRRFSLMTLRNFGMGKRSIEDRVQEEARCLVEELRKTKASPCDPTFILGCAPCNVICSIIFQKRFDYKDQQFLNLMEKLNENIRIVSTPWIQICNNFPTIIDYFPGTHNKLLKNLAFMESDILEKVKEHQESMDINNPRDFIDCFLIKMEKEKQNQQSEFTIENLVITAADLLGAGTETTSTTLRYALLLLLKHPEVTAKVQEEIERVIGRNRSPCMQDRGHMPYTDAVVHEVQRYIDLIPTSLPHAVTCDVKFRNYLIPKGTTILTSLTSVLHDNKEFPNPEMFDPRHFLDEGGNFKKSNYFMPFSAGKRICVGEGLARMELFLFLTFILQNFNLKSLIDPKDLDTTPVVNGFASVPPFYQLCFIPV
Procedure, shortened: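 Luminescent readout of CYP2C19 activity: luciferin product detected 20 min after adding detection reagent. Before that, compound and enzyme-substrate mix preincubated 10 min at room temperature; NADPH-regenerating system started a 1 h, 37C reaction. Ketoconazole as positive control.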
Potency is read from the fitted curve at half-maximal effect.

| Structure (SMILES) | Potency |
| --- | --- |
| CCCC1COC(Cn2cncn2)(c2ccc(Cl)cc2Cl)O1 (stereo not given) | 456 nM (active) and 356 nM (active) |
| O=[N+]([O-])c1ccccc1 | inactive |
| C=CCO | inactive |
| CCNc1nc(NC(C)(C)C)nc(SC)n1 | 17.6 µM (active) and 39.9 µM (active) |
| Clc1ccc(Cl)cc1 | inactive |
| Cc1ccc([N+](=O)[O-])cc1C | inactive |
| O=C1CCCN1 | 8.05 µM (active) and inactive |
| O=[N+]([O-])c1ccc(Oc2ccc(Cl)cc2Cl)cc1 | 5.67 µM (active) and 5.64 µM (active) |
| O=c1[nH]c2ccccc2c(=O)o1 | inactive |
| O=S(=O)(c1ccc(O)cc1)c1ccc(O)cc1 | 17.9 µM (active) and 22.4 µM (active) |
| CC(=O)C=C(C)C | inactive |
| CN(C)N=O | inactive |
| CCCN(CCC)N=O | inactive |
| Cc1cccc([N+](=O)[O-])c1 | inactive |
| CCCCCCCCCCCC#N | 18 µM (active) and inactive |
| O=c1n(Cl)c(=O)n(Cl)c(=O)n1Cl | inactive |
| Oc1ccccc1Cl | inactive |
| NCCc1ccc(O)cc1 | 49.9 µM (active) and inactive |

| Structure (SMILES) | Potency |
| --- | --- |
| CC(Br)C(=O)O (stereo not given) | 45.3 µM (active) |
| CN(C)CCO | inactive |
| Nc1c(Cl)c(Cl)nc(C(=O)O)c1Cl | inactive and 8.22 µM (active) |
| CCOP(=S)(OCC)SCCSCC | 3.67 µM (active) and 1.07 µM (active) |
| C[C@]12CC[C@H]3[C@@H](CC[C@@]45O[C@@H]4C(O)=C(C#N)C[C@]35C)[C@@H]1CC[C@@H]2O | inactive |
| CC1OC(C)OC(C)O1 (stereo not given) | inactive |
| Cn1cc(-c2ccccc2)c(=O)c(-c2cccc(C(F)(F)F)c2)c1 | 1.95 µM (active) and 2.83 µM (active) |
| CCN(CC)c1ccccc1 | inactive |
| CC(C)C#N | 67.3 µM (active) and inactive |
| BrCCBr | 69.1 µM (active) and inactive |
| Nc1ccccc1C(=O)O | inactive |
| CC(C)(C)OOC(=O)c1ccccc1 | inactive |
| OCCN(CCO)CCO | inactive |
| Cc1ccccc1O | inactive |
| O=NN1CCCCCCC1 | inactive |
| Clc1ccccc1Cl | inactive |
| CC(C)OC(=O)Nc1ccccc1 | 40 µM (active) |
| CCC[N+](=O)[O-] | 27.8 µM (active) |

The compounds below were run against Cytochrome P450 2C9 (Homo sapiens) (UniProt P11712) (assay: Cytochrome P450 Family 2 Subfamily C Member 9 (CYP2C9) small molecule antagonists: luciferase reporter qHTS assay (AID 1671198; also: nearly all actives have a fitted effect of over 50% in size)). Conditions: P450-Glo CYP2C9 enzyme assay, luciferin luminescence; series mostly up to 115 µM.
Sequence of Cytochrome P450 2C9 (Homo sapiens) (P11712 whole entry, looked up): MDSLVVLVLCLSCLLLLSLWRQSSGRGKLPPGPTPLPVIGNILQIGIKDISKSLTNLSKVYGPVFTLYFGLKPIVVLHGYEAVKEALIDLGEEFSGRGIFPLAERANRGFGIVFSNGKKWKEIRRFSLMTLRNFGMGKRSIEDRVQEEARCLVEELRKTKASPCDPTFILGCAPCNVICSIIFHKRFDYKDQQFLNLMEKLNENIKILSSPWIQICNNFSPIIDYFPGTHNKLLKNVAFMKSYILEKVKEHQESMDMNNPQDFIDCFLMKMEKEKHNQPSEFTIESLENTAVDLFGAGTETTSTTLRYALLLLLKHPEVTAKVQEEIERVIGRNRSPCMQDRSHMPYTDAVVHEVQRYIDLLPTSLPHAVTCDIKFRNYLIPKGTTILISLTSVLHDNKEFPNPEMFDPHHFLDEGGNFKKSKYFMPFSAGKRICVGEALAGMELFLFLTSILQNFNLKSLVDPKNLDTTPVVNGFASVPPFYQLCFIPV
Procedure, shortened: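 CYP2C9 activity was measured with a P450-Glo proluciferin substrate. Enzyme–substrate mix was held with compound for 10 min at room temperature, then NADPH regeneration solution was added for 1 h at 37C. Luciferin product was read as luminescence.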

| Structure (SMILES) | Potency |
| --- | --- |
| CCCC1COC(Cn2cncn2)(c2ccc(Cl)cc2Cl)O1 (stereo not given) | 2.04 µM (active) and 2.24 µM (active) |
| O=[N+]([O-])c1ccccc1 | inactive |
| Clc1ccc(Cl)cc1 | inactive |
| Cc1ccc([N+](=O)[O-])cc1C | inactive |
| O=c1[nH]c2ccccc2c(=O)o1 | inactive |
| O=S(=O)(c1ccc(O)cc1)c1ccc(O)cc1 | inactive |
| CCCN(CCC)N=O | inactive |
| O=c1n(Cl)c(=O)n(Cl)c(=O)n1Cl | inactive |
| Oc1ccccc1Cl | inactive |
| CC(Br)C(=O)O (stereo not given) | 36 µM (active) |
| CN(C)CCO | inactive |
| Nc1c(Cl)c(Cl)nc(C(=O)O)c1Cl | inactive and 65.3 µM (active) |
| CCOP(=S)(OCC)SCCSCC | 32.7 µM (active) and 15.1 µM (active) |
| C[C@]12CC[C@H]3[C@@H](CC[C@@]45O[C@@H]4C(O)=C(C#N)C[C@]35C)[C@@H]1CC[C@@H]2O | inactive |
| CC1OC(C)OC(C)O1 (stereo not given) | inactive |
| Cn1cc(-c2ccccc2)c(=O)c(-c2cccc(C(F)(F)F)c2)c1 | 34.7 µM (active) and 31.7 µM (active) |
| CC(C)(C)OOC(=O)c1ccccc1 | inactive |
| OCCN(CCO)CCO | inactive |
| Cc1ccccc1O | inactive |
| Clc1ccccc1Cl | inactive |
| CCC[N+](=O)[O-] | inactive |

Each compound was assayed against Cytochrome P450 1A2 (Homo sapiens) (UniProt P05177) (assay: Cytochrome P450 Family 1 Subfamily A Member 2 (CYP1A2) small molecule antagonists: luciferase reporter qHTS assay (AID 1671199; also: nearly all actives have a fitted effect of over 50% in size)). Conditions: P450-Glo CYP1A2 enzyme, luciferin luminescence, 1 h; series mostly up to 115 µM.
Sequence of Cytochrome P450 1A2 (Homo sapiens) (P05177 whole entry, looked up): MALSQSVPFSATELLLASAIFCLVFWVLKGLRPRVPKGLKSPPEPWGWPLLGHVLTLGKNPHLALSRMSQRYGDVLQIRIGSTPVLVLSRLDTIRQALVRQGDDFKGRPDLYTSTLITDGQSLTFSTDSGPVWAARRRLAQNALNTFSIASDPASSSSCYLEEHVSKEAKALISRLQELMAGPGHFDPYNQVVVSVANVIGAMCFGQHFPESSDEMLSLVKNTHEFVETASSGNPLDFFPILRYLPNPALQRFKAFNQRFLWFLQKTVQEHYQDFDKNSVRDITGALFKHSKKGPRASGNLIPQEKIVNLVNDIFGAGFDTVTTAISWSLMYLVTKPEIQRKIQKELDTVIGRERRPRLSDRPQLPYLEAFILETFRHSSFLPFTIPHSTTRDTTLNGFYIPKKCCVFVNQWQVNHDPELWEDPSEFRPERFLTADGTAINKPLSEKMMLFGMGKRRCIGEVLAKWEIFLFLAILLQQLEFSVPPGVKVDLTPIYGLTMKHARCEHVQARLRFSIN
Procedure, shortened: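 P450-Glo CYP1A2 enzyme–proluciferin substrate mix with compound 10 min at room temperature, then NADPH regeneration 1 h at room temperature. Luciferin detection reagent added, luminescence read after 20 min; furafylline positive control.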

| Structure (SMILES) | Potency |
| --- | --- |
| CCCC1COC(Cn2cncn2)(c2ccc(Cl)cc2Cl)O1 (stereo not given) | 20.4 µM (active) and 31.7 µM (active) |
| O=[N+]([O-])c1ccccc1 | inactive |
| C=CCO | inactive |
| CCNc1nc(NC(C)(C)C)nc(SC)n1 | 7.01 µM (active) and 7.96 µM (active) |
| Clc1ccc(Cl)cc1 | inactive |
| Cc1ccc([N+](=O)[O-])cc1C | inactive |
| O=C1CCCN1 | inactive |
| O=[N+]([O-])c1ccc(Oc2ccc(Cl)cc2Cl)cc1 | 31.9 µM (active) and 22.4 µM (active) |
| O=c1[nH]c2ccccc2c(=O)o1 | inactive and 35.6 µM (active) |
| O=S(=O)(c1ccc(O)cc1)c1ccc(O)cc1 | inactive |
| CC(=O)C=C(C)C | inactive |
| CN(C)N=O | inactive |
| CCCN(CCC)N=O | inactive |
| Cc1cccc([N+](=O)[O-])c1 | inactive |
| CCCCCCCCCCCC#N | inactive |
| O=c1n(Cl)c(=O)n(Cl)c(=O)n1Cl | inactive |
| NCCc1ccc(O)cc1 | 39.6 µM (active) and inactive |

| Structure (SMILES) | Potency |
| --- | --- |
| CC(Br)C(=O)O (stereo not given) | inactive |
| CN(C)CCO | inactive |
| Nc1c(Cl)c(Cl)nc(C(=O)O)c1Cl | 39.5 µM (active) and inactive |
| CCOP(=S)(OCC)SCCSCC | 26 µM (active) and 7.57 µM (active) |
| C[C@]12CC[C@H]3[C@@H](CC[C@@]45O[C@@H]4C(O)=C(C#N)C[C@]35C)[C@@H]1CC[C@@H]2O | inactive |
| Cn1cc(-c2ccccc2)c(=O)c(-c2cccc(C(F)(F)F)c2)c1 | 19.5 µM (active) and 17.8 µM (active) |
| CCN(CC)c1ccccc1 | inactive |
| CC(C)C#N | inactive |
| BrCCBr | 30.9 µM (active) and inactive |
| Nc1ccccc1C(=O)O | 40.1 µM (active) and inactive |
| CC(C)(C)OOC(=O)c1ccccc1 | inactive |
| Cc1ccccc1O | 39.9 µM (active) |
| O=NN1CCCCCCC1 | inactive |
| Clc1ccccc1Cl | inactive |
| CC(C)OC(=O)Nc1ccccc1 | 28.3 µM (active) and 39.9 µM (active) |
| CCC[N+](=O)[O-] | inactive |
